According to PubChem BioAssay (Tox21):
Results filed as inconclusive are left out. A call without a number means that no potency is given here. Activity calls are given as the source filed them. Unless noted, calls come from the whole dose curve; as a rule, active = well fitted curve in the direction sought with a large enough effect in the repeat runs; inconclusive = weak or mixed curves; inactive = no such curve, though single readings can be large; an effect the other way counts as inactive or inconclusive.

Experiments:
[1] = molecular target: Peroxisome proliferator-activated receptor delta (Homo sapiens) (UniProt Q03181); experiment: qHTS assay to identify small molecule antagonists of the peroxisome proliferator-activated receptor delta (PPARd) signaling pathway (AID 743215; active = well fitted inhibition curve with a large enough effect in the signal ratio in the repeat runs, not every such curve was filed as active; the % refers to the signal ratio;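 note: cells stimulated with agonist L165041 at 300 nM final during compound exposure; series mostly up to about 62 µM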)
Procedure, shortened: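 HEK293H UAS-bla, PPARd; agonist L165041 300 nM final with cpd in DMSO; 37 C 17 h; FRET substrate, RT 2 h; fluorescence intensity.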

[2] = qHTS assay to identify small molecule agonists of the farnesoid-X-receptor (FXR) signaling pathway - cell viability counter screen (AID 743218); note: nearly all actives have a fitted effect of over 45% in size; note: potency is the fitted concentration of half-maximal effect
Procedure, shortened: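 Parallel cytotoxicity test: compound-treated (16 h, 37 C) HEK 293T FXR-bla reporter cells were lysed with CellTiter-Glo and luminescence recorded.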

[3] = qHTS assay to identify small molecule antagonists of the farnesoid-X-receptor (FXR) signaling pathway - cell viability counter screen (AID 743221; active = well fitted cell-killing curve with a large enough effect in the repeat runs, not every such curve was filed as active; note: nearly all actives have a fitted effect of over 50% in size; note: potency is the fitted concentration of half-maximal effect)
Procedure, shortened: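 Luminescence from CellTiter-Glo measures cytotoxicity in GeneBLAzer FXR-UAS-bla HEK 293T cells. Cells were exposed to compounds with 50 uM chenodeoxycholic acid (final) for 16 h at 37 C, in wells also used for the reporter readout.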

[4] = qHTS assay to identify small molecule agonists of the vitamin D receptor (VDR) signaling pathway - cell viability counter screen (AID 743224); note: nearly all actives have a fitted effect of over 50% in size; note: potency is the fitted concentration of half-maximal effect
Procedure, shortened: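 Plated VDR-bla cells (4 h, 37C) received compound, incubated 16 h, then LiveBLAzer substrate 2 h RT; CellTiter-Glo added afterwards, luminescence read at 30 min.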

[5] = qHTS assay to identify small molecule antagonists of the peroxisome proliferator-activated receptor delta (PPARd) signaling pathway - cell viability counter screen (AID 743213); note: nearly all actives have a fitted effect of over 50% in size; note: potency is the fitted concentration of half-maximal effect
Procedure, shortened: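 Same-well viability: cells pre-incubated 5 h, dosed with compound plus 300 nM L165041, kept 17 h at 37 C, FRET substrate 2 h RT, then CellTiter-Glo 30 min RT and luminescence.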

[6] = molecular target: Bile acid receptor (Homo sapiens) (UniProt Q96RI1); experiment: qHTS assay to identify small molecule agonists of the farnesoid-X-receptor (FXR) signaling pathway (AID 743220; active = well fitted activation curve with a large enough effect in the signal ratio in the repeat runs, not every such curve was filed as active; the % refers to the signal ratio)
Procedure, shortened: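 Beta-lactamase reporter under UAS control in GeneBLAzer FXR HEK 293T cells (5000/well) measured with LiveBLAzer FRET substrate after 2 h at room temperature. Compound exposure lasted 16 h at 37C.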

[7] = molecular target: Vitamin D3 receptor (Homo sapiens) (UniProt P11473); experiment: qHTS assay to identify small molecule agonists of the vitamin D receptor (VDR) signaling pathway (AID 743222; calls by dose curve)
Procedure, shortened: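 In VDR-bla cells, compound-induced beta-lactamase expression is quantified by FRET substrate fluorescence. Treatment lasts 16 h at 37C; substrate develops 2 h at room temperature.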

Peroxisome proliferator-activated receptor delta (Homo sapiens), sequence (Q03181 whole entry, looked up): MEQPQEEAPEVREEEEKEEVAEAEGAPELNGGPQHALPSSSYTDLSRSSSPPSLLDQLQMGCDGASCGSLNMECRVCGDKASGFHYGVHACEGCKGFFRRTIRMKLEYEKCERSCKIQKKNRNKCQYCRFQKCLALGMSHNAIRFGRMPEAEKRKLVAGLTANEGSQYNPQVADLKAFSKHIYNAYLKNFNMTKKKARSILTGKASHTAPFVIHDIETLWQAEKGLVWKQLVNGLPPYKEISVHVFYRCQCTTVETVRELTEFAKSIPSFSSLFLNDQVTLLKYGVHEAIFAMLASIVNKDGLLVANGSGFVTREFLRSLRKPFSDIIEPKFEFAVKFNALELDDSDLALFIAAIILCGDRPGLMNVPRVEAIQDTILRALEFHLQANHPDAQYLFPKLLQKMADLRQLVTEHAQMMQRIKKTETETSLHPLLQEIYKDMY
Vitamin D3 receptor (Homo sapiens), sequence (P11473 whole entry, looked up): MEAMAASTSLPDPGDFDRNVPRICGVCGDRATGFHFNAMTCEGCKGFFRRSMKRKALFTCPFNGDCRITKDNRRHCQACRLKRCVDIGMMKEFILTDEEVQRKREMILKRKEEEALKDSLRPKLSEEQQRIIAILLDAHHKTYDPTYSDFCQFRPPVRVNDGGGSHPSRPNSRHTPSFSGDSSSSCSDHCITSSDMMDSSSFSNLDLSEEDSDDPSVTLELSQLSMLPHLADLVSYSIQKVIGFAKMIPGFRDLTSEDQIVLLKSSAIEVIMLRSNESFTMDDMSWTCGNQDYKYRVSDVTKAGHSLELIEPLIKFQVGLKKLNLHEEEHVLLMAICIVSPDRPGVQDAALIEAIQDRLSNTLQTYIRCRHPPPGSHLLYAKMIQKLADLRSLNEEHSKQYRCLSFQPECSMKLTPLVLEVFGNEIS
Bile acid receptor (Homo sapiens), sequence (Q96RI1 whole entry, looked up): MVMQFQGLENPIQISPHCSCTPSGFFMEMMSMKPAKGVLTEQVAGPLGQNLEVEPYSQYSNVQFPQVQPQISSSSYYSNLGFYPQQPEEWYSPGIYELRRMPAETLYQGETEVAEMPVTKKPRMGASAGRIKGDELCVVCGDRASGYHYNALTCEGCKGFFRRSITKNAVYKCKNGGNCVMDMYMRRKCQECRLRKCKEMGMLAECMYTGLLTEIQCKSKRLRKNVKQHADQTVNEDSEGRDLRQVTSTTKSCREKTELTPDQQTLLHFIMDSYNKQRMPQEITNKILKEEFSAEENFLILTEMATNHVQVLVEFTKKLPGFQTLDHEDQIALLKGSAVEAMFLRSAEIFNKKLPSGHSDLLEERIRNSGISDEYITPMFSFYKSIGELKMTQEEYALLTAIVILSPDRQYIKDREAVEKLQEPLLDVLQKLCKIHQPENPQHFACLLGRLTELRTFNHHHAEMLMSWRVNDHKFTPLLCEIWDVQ

With CC(=O)Nc1ccc2c(c1)Cc1ccccc1-2 the Potency [1] was “inactive”, the Potency [2] was “inactive” and the Potency [3] was “inactive”. For the same compound, the Potency [4] was “inactive”.
With CCOP(=S)(OCC)OC(Cl)C(Cl)(Cl)Cl (stereo not drawn) the Potency [1] was “inactive”, the Potency [2] was “inactive” and the Potency [3] was “inactive”. For the same compound, the Potency [4] was “inactive”.
For COc1ccc(/C(=C/C(=O)N2CCOCC2)c2ccc(Cl)cc2)cc1OC, the Potency [5] was “inactive”, the outcome [6] was “inactive” and the Potency [3] was “inactive”. The Potency [7] was “inactive” and the Potency [4] was “inactive”.
With ClC1=C(Cl)[C@]2(Cl)[C@H]3[C@H]([C@H]4C=C[C@H]3C4)[C@@]1(Cl)C2(Cl)Cl the Potency [5] was “inactive”, the Potency [2] was “inactive” and the Potency [4] was “inactive”.
In the case of Cc1cc(SCc2sc(-c3ccc(C(F)(F)F)c(F)c3)nc2C)ccc1OCC(=O)O, the Potency [5] is reported as 12.3 µM (active), the Potency [3] is reported as “inactive” and the Potency [4] is reported as 49 µM (active).
With COc1cc(C=O)cc2c1[C@H](COC(N)=O)[C@]1(OC(C)=O)ON2C[C@H]2[C@@H]1N2C(C)=O the Potency [5] was “inactive” and the Potency [4] was “inactive”.
For O=[N+]([O-])c1cc([N+](=O)[O-])c2ccccc2c1, the Potency [5] was “inactive”, the Potency [3] was “inactive” and the Potency [4] was “inactive”.
In the case of O=C(O)c1cc[c]([Hg][Cl])cc1, the Potency [1] is reported as “inactive”, the Potency [2] is reported as 27.5 µM (active) and the Potency [3] is reported as “inactive”. The Potency [7] was “inactive” and the Potency [4] was 24.5 µM (active).
In the case of CCOC(=O)CC(=O)CCl, the Potency [5] is reported as “inactive”, the Potency [2] is reported as “inactive” and the Potency [7] is reported as “inactive”. The Potency [4] was “inactive”.
With CSCCCN=C=S the Potency [5] was “inactive”, the Potency [3] was “inactive” and the Potency [7] was “inactive”.
For [Cl][Sb]([Cl])[Cl], the Potency [5] was “inactive”, the Potency [2] was “inactive” and the Potency [4] was “inactive”.
For Oc1c(Cl)c(Cl)cc(Cl)c1Cl, the Potency [1] was “inactive”.
In the case of C[C@@H]1O[C@@H](O[C@@H]2C=C3CC[C@@H]4[C@H](CC[C@]5(C)[C@@H](c6ccc(=O)oc6)CC[C@]45O)[C@@]3(C)CC2)[C@H](O)[C@H](O)[C@H]1O, the Potency [5] is reported as 0.0119 µM (active), the Potency [3] is reported as 0.0106 µM (active) and the Potency [4] is reported as 0.0133 µM (active).
